Screening data deposited in PubChem BioAssay by several laboratories.
An excerpt weighted towards active compounds, which were near 1.7% of everything screened.
DUSP3 inh: inhibitors of human VHR1 phosphatase (DUSP3) | recombinant VHR phosphatase, pNPP absorbance | inhibition, % at 13.3 µM | hit rate 0.52% among 290,000; in the data active = inhibition above about 50%
SSB-PriA inh: inhibitors of Klebsiella pneumoniae PriA binding to SSB C-terminal tail | AlphaScreen SSBct-PriA binding, biotinylated peptide | inhibition, % at 33 µM | hit rate 0.6% among 430,000; in the data active = inhibition mostly above about 37%, no sharp cut-off; inactive = mostly below about 20%;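 note: plate controls were negative control peptide for no effect and reference peptide for full effect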
CCHF vOTU inh-1: blocks the CCHF virus ovarian tumor domain protease. CCHFV vOTU protease, Pep-AMC fluorescence. inhibition, % at 11.5 µM. hit rate 0.55% among 370,000; note: 0% = vehicle wells with enzyme and 100% = no enzyme wells
3CLpro inhibitor: SARS-CoV 3CLpro protease inhibition | P0C6X7 | recombinant SARS-CoV 3CLpro, quenched FRET peptide cleavage | inhibition, % at 6 µM | hit rate 0.14% among 290,000; in the data active = inhibition above about 12%
RecA intein inh: blocks M. tuberculosis RecA intein splicing; P9WHJ3; inhibition, % (concentration not given with the values); cell-free RecA intein splicing, fluorescence; hit rate 0.75% among 290,000; in the data active = inhibition above about 30%;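 note: 0% = vehicle wells and 100% = reference inhibitor control wells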
Target sequence (P9WHJ3 whole entry, looked up): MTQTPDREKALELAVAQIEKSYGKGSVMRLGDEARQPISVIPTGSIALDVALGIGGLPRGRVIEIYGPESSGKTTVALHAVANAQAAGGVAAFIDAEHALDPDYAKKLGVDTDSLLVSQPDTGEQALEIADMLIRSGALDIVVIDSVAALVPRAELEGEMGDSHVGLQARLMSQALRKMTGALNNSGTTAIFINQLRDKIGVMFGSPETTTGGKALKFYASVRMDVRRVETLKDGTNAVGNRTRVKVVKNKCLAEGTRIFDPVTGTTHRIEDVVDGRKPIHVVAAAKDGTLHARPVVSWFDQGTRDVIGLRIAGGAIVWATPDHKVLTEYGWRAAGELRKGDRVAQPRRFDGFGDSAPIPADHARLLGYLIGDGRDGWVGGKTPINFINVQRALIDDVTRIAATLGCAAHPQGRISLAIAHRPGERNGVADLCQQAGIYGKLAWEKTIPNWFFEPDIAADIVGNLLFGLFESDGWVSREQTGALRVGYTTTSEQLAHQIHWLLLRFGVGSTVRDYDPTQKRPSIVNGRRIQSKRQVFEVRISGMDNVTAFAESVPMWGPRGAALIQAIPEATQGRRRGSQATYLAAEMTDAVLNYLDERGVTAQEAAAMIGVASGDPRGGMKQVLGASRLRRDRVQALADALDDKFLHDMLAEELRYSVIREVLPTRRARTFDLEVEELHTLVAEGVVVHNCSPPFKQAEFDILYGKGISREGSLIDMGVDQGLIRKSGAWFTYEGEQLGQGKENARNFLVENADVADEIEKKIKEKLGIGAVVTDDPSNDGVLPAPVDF
CCHF vOTU inh-2: confirmation of CCHF virus vOTU protease inhibitors; shares compounds with CCHF vOTU inh-1; Recombinant CCHFV vOTU, Pep-AMC fluorescence; inhibition, % at 11.5 µM; hit rate 17% among 1,900
The depositor's hits bear a star. Cut-off read from the data, not from the text of the source, unless noted: active = inhibition above about 30%; inactive = the rest.

O=C(COc1ccc(F)cc1)NN=Cc1cccc2cccnc12 was read as SSB-PriA inh 11.
Screening CC(C)C[C@H](NC(=O)c1[nH]cnc1C(=O)N[C@@H](C)C(=O)OC(C)(C)C)C(=O)OC(C)(C)C returned DUSP3 inh 0, SSB-PriA inh -26, CCHF vOTU inh-1 30*, RecA intein inh -7 and CCHF vOTU inh-2 32*.
For O=C(Nc1ccc(S(=O)(=O)Nc2nccs2)cc1)/C(=C/c1ccccc1Cl)NC(=O)c1ccccc1 the results were DUSP3 inh 13, SSB-PriA inh -13, CCHF vOTU inh-1 32*, 3CLpro inhibitor 4, RecA intein inh 10 and CCHF vOTU inh-2 -16.
`CC(=O)OCCNc1cc(SC(C)C)c2nonc2c1[N+](=O)[O-]` gave DUSP3 inh 6, SSB-PriA inh 9, CCHF vOTU inh-1 -11, 3CLpro inhibitor 1 and RecA intein inh 23.
`O=C(O)c1cc(O)c2c(c1)[C@H]([C@H]1c3cc(C(=O)O)cc(O)c3C(=O)c3c(O[C@@H]4O[C@H](CO)[C@@H](O)[C@H](O)[C@H]4O)cccc31)c1cccc(OC3O[C@H](CO)[C@@H](O)[C@H](O)[C@H]3O)c1C2=O` (stereo partly drawn) gave SSB-PriA inh 6, CCHF vOTU inh-1 118*, RecA intein inh -3 and CCHF vOTU inh-2 107*.
`O=C(CCn1c(=S)oc2ccccc21)NC1CCCCCCC1` gave DUSP3 inh -16, SSB-PriA inh 2, CCHF vOTU inh-1 32*, 3CLpro inhibitor 1, RecA intein inh 1 and CCHF vOTU inh-2 -13.
For O=C(c1ccccc1F)N1CCN(c2cccc(C(F)(F)F)c2)CC1 the results were DUSP3 inh 33, SSB-PriA inh -13, CCHF vOTU inh-1 7, 3CLpro inhibitor 1 and RecA intein inh 1.
`Nc1cc2c(cc1Br)[nH]c(=O)c1ccccc12` gave SSB-PriA inh 4, CCHF vOTU inh-1 101* and CCHF vOTU inh-2 84*.
`COC(=O)[C@@]12C[C@@H](CC(=O)NCc3ccc(OC)c(OC)c3)C(=O)N(Cc3ccco3)C1=CCC(C)(C)C2` gave CCHF vOTU inh-1 37* and CCHF vOTU inh-2 -11.
`CC(C)Oc1ccc(S(=O)(=O)N2CCOCC2)cc1NC(=O)CN1C(=O)c2ccccc2C1=O` gave SSB-PriA inh -4, CCHF vOTU inh-1 36* and CCHF vOTU inh-2 -20.
`CCCc1nc2c([nH]1)c(=O)n(C)c(=O)n2C` gave DUSP3 inh 60*, SSB-PriA inh -1, CCHF vOTU inh-1 32*, 3CLpro inhibitor -4, RecA intein inh 0 and CCHF vOTU inh-2 -29.
Screening CCCCN(CCCC)S(=O)(=O)c1ccc(NC(=O)c2ccc([N+](=O)[O-])cc2Cl)cc1 returned DUSP3 inh -1, SSB-PriA inh 15, CCHF vOTU inh-1 30*, 3CLpro inhibitor 2, RecA intein inh 0 and CCHF vOTU inh-2 -8.
Screening Cc1ccc(S(=O)(=O)N2[C@@H](c3ccc(Cl)cc3)C(C(=O)O)=C[C@H]2CC2CCCC2)cc1 returned SSB-PriA inh -3, CCHF vOTU inh-1 31* and CCHF vOTU inh-2 20.
Screening CC(=O)N1CCc2c(sc(NC(=O)C3CC3)c2-c2nc3ccccc3s2)C1 returned DUSP3 inh 16, SSB-PriA inh -2, CCHF vOTU inh-1 50*, 3CLpro inhibitor -1, RecA intein inh 30* and CCHF vOTU inh-2 -20.
COc1ccc(CNC(=O)Cn2ncn3nc4c(c3c2=O)CCCC4)cc1 was read as SSB-PriA inh -8.
Screening Nc1ccc(N(CCO)CCO)cc1 returned DUSP3 inh 21, SSB-PriA inh 11, CCHF vOTU inh-1 57*, 3CLpro inhibitor 4, RecA intein inh 63* and CCHF vOTU inh-2 27.
Screening CN(CCCC1CCCC1)C(=O)c1cc(COc2ccc(F)c(F)c2)on1 returned DUSP3 inh 20, SSB-PriA inh -34, CCHF vOTU inh-1 38*, 3CLpro inhibitor 3, RecA intein inh 9 and CCHF vOTU inh-2 4.
For CC(C)(C)c1ccc(C(=O)N2CCN(c3nc4ccccc4s3)CC2)cc1 the results were SSB-PriA inh 1.
`COC1C(OC(=O)/C=C/C=C/C=C/C=C/C(=O)O)CCC2(CO2)C1C1(C)OC1CC=C(C)C` (stereo not drawn) gave SSB-PriA inh 3.
Cc1nc(N2CCN(C(=O)c3ccc4c(c3)OCO4)CC2)cc(-n2ccnc2)n1 was read as SSB-PriA inh -2.
For O=C(CSc1cc(NCc2ccc(Cl)cc2)ncn1)Nc1ccccc1Br the results were SSB-PriA inh 0.
`CCOP(=O)(OCC)c1nc(-c2ccc(OC)cc2)oc1N1CCOCC1` gave DUSP3 inh 15, SSB-PriA inh -10, CCHF vOTU inh-1 -45, 3CLpro inhibitor -1 and RecA intein inh -2.
For COc1ccccc1NC(=O)N(CCN1CCCC1)Cc1cc2cc(C)ccc2[nH]c1=O the results were SSB-PriA inh -7, CCHF vOTU inh-1 -12, 3CLpro inhibitor -2 and RecA intein inh 1.
`O=C(N/N=C/c1cccc2nccnc12)c1ccccc1O` gave DUSP3 inh 17, SSB-PriA inh inactive, CCHF vOTU inh-1 0, 3CLpro inhibitor -4 and RecA intein inh 1.
Screening COc1ccc(C(O)=C2C(=O)C(=O)N(CC3CCCO3)C2c2ccc(O)c(OC)c2)cc1 (stereo not drawn) returned SSB-PriA inh 2.
CN(/N=C/C=C/c1ccccc1)c1cc(=O)n(C)c(=O)[nH]1 was read as DUSP3 inh 8, CCHF vOTU inh-1 32*, 3CLpro inhibitor -3, RecA intein inh 12 and CCHF vOTU inh-2 15.
Screening COC1C(OC(=O)/C=C/C=C/C=C/C=C/C(=O)O)CCC2(CO2)C1C1(C)OC1CC=C(C)C (stereo not drawn) (tested in a mixture with another compound) returned CCHF vOTU inh-1 30* and CCHF vOTU inh-2 3.
For CCOc1ccccc1NC(=O)Cn1nc2cc(-c3nc(C)no3)ccn2c1=O the results were SSB-PriA inh -10.
Cc1ccc(CNc2ccc(O)cc2)cc1 was read as DUSP3 inh -9, SSB-PriA inh 53, CCHF vOTU inh-1 63*, 3CLpro inhibitor 5, RecA intein inh 85* and CCHF vOTU inh-2 72*.
`O=c1c2ccccc2c(CNS(=O)(=O)Cc2ccc(F)cc2)nn1CCN1CCCC1` gave SSB-PriA inh 1.
For CC(c1ccco1)N(Cc1ccco1)C(=O)Nc1ccccc1 (stereo not drawn) the results were DUSP3 inh 15, SSB-PriA inh -1, CCHF vOTU inh-1 34*, 3CLpro inhibitor 4, RecA intein inh 1 and CCHF vOTU inh-2 -20.
Screening CCn1cccc(-c2nnc(SCC(=O)Nc3ccc(C)cc3C)n2C)c1=O returned SSB-PriA inh -2.
